Experimental findings from PubChem BioAssay (Tox21) are described below.

The structures appear in SMILES notation. Results filed as inconclusive are left out. Calls of active or inactive are those of the source. Calls come from the whole dose curve; as a rule, active = well fitted inhibition curve with a large enough effect in the repeat runs; inconclusive = weak or mixed curves; inactive = no such curve, though single readings can be large or run the other way.
% is set by controls: 0 for no effect and ±100 for the full control effect.

The assay in a line: qHTS assay to identify small molecule antagonists of the estrogen related receptor (ERR) signaling pathway from Tox21 library (AID 1224848). Note: nearly all actives have a fitted effect of over 50% in size. To be noted: ERR reporter cell line, luciferase antagonist mode, 18 h; series mostly up to 92.4 µM; activity, negative = inhibition: at the top concentration. The text has this:
U.S. Tox21 Program National Center for Advancing Translational Sciences [NCATS] NIH Chemical Genomics Center [NCGC] U.S. Environmental Protection Agency [EPA] National Institutes of Environmental Health Sciences [NIEHS] National Toxicology Program [NTP] U.S. Food and Drug Administration [FDA] Tox21 Assay Overview: Estrogen related receptors (ERRs), the first orphan nuclear receptors discovered, play an important role in the control of cellular energy metabolism. ERRs are required for high-energy production in response to the environmental challenges. ERR-alpha was also identified as an adverse marker for breast cancer progression; ERR-alpha-positive tumors have a poor prognosis. To screen and to identify environmental compounds that perturb the ERR signaling pathways could provide valuable information for potential therapeutic or preventive measures in the treatment of metabolic disease. For identifying ERR antagonists, ERR cell line (provided by NTP) has been used to screen Tox21 10K library.
Tox21 Assay Protocol Summary: The ERR cells were dispensed at 2,000 cells/5 ul/well in 1536-well white plates using a Multidrop dispenser. After the assay plates were incubated at a 37 C/5% CO2 incubator for 6 hours, 23 nL of compounds dissolved in DMSO, positive and negative controls or DMSO only was transferred to the assay plate by a pin tool. The plates were incubated at 37 C for 18 hours. 4 ul/well of One-Glo reagent was added into the assay plates using a Flying Reagent Dispenser. After 30-minute incubation at room temperature, the luminescence intensity in the plates was measured using a ViewLux plate reader.
(qHTS replaces the single test concentration by a dilution series.)
With `Cc1cc(O)cc2c1O[C@](C)(CCC[C@H](C)CCC[C@H](C)CCCC(C)C)CC2`, the “activity, negative = inhibition” value is 10.3% [at 42.5 µM] (inactive).
Turning to `COc1ccc2c(c1)CCCC2=O`, the “activity, negative = inhibition” value was 8.89% [at 42.5 µM] (inactive).
Turning to `CC(=O)OC/C=C(\C)CC/C=C(\C)CCC=C(C)C`, the Potency result was “inactive”.
Take `Nc1c2c(nc3ccccc13)CCCC2O` (stereo not given): the “activity, negative = inhibition” value was 0.218% [at 42.5 µM] (inactive).
For `COC(=O)CC(C)=O`, the “activity, negative = inhibition” value is 3.5% (inactive).
On to `Cc1c(NC(C)C)c(=O)n(-c2ccccc2)n1C`, for which the “activity, negative = inhibition” value was 1% [at 42.5 µM] (inactive).
For `O=[N+]([O-])c1ccc(F)cc1F`, the “activity, negative = inhibition” value is 4.59% (inactive).
Regarding `CCCCCCCCCCCCCCCCC`, the “activity, negative = inhibition” value is 1.99% (inactive).
For `C=C[Si](OC(=C)C)(OC(=C)C)OC(=C)C`, the “activity, negative = inhibition” value was -0.57% (inactive).
The same measure, in the same setting: with `O=C(O)COc1nn(Cc2ccccc2)c2ccccc12` the figure was -2.49% [at 42.5 µM] (inactive).
With `CCOc1ccc(C(=O)OCCN(CC)CC)cc1`, the “activity, negative = inhibition” value was 2.47% [at 42.5 µM] (inactive).
On the same count and under the same terms, with `Cc1cc2c(cc1S(N)(=O)=O)S(=O)(=O)CCC2` the figure was 4.45% [at 42.5 µM] (inactive); with `c1ccc(CC2=NCCN2)cc1`, -1.59% [at 42.5 µM] (inactive).
For the compound `NS(=O)(=O)c1ccccc1Cl`, the “activity, negative = inhibition” value was 4.63% (inactive).
Same read-out and setting: the value for `N=C(N)c1ccc(OCCCOc2ccc(C(=N)N)cc2)cc1` was 17.1% [at 42.5 µM] (inactive).
Take `CC(=O)Nc1ccc(S(N)(=O)=O)cc1`: the “activity, negative = inhibition” value is 8.22% (inactive).
Consider `CC(C)(O)C#CC(C)(C)O`, for which the “activity, negative = inhibition” value is 6.8% (inactive).
With `CCCc1cc(C(N)=S)ccn1`, the “activity, negative = inhibition” value is -10.8% [at 42.5 µM] (inactive).
Consider `CO[C@]12C[C@@H](COC(=O)c3cncc(Br)c3)CN(C)[C@@H]1Cc1cn(C)c3cccc2c13`, for which the “activity, negative = inhibition” value is 9.77% [at 42.5 µM] (inactive).
Take `CCO[Si](CCC1CCC2OC2C1)(OCC)OCC` (stereo not given): the “activity, negative = inhibition” value is 7.93% (inactive).
Turning to `O=C(O)Cc1ccc(CCNS(=O)(=O)c2ccc(Cl)cc2)cc1`, the “activity, negative = inhibition” value is 0.438% [at 42.5 µM] (inactive).
Take `COCCc1ccc(OCC(O)CNC(C)C)cc1` (stereo not given): the “activity, negative = inhibition” value was 10.2% [at 42.5 µM] (inactive).
`C[N+](C)(C)CC(O)CC(=O)[O-]` (stereo not given): the “activity, negative = inhibition” value was 6.5% [at 42.5 µM] (inactive).
Consider `O=c1cc(CO)occ1O`, for which the “activity, negative = inhibition” value was 4.69% [at 42.5 µM] (inactive).
Consider `CCc1nccnc1CC`, for which the activity, negative = inhibition is 3.93% [at 19 µM] (inactive).
Take `CCC=O`: the “activity, negative = inhibition” value was 1.23% (inactive).
On the same count and under the same terms, the value for `CCC(=O)OC(C)c1ccccc1` (stereo not given) was -0.289% (inactive); that for `CCOC(C)(C)C` was 4.52% (inactive); that for `O=C(c1ccccc1)C1CCCCC1` was 5.03% (inactive).
As to `O=C[C@H](O)[C@@H](O)[C@H](O)[C@H](O)CO`, the “activity, negative = inhibition” value was 5.04% (inactive).
Regarding `CC(C)CCCC(C)N` (stereo not given), the “activity, negative = inhibition” value is 1.6% [at 42.5 µM] (inactive).
In the case of `CC/C=C\CC/C=C/C(OCC)OCC`, the “activity, negative = inhibition” value is 3.66% (inactive).
Consider `C=CCS(=O)(=O)O`, for which the “activity, negative = inhibition” value is 5.11% (inactive).
`COC(=O)NN`: the “activity, negative = inhibition” value was -35.1% (inactive).
On to `Cc1ccc(Cl)cc1Cl`, for which the “activity, negative = inhibition” value is -0.542% (inactive).
Regarding `C1OCOCO1`, the “activity, negative = inhibition” value is 9.66% (inactive).
The same measure, in the same setting: with `C[C@](N)(Cc1ccc(O)cc1)C(=O)O` the figure was 3.87% [at 8.39 µM] (inactive); with `CC/C=C\CCOC(C)=O`, 13.7% (inactive); with `CCn1ccnc1CC1COc2ccccc2O1` (stereo not given), 15.3% [at 42.5 µM] (inactive).
Regarding `CC(C[N+](C)(C)C)OC(N)=O` (stereo not given), the “activity, negative = inhibition” value was 5.83% [at 42.5 µM] (inactive).
